# Compounds without any hit were thinned out: in the full panel of roughly 83,000, 20% have a hit.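 Results are percent growth after 48 hours of single-concentration exposure. 100 means growth as in untreated cells, lower positive values show inhibition; negative values down to -100 show cell death.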 Values without a mark were called inactive. Active and inactive are the calls of the source. The calls were made as follows: active = growth percent below 10; inactive = the rest.
# System: NCI/ADR-RES ovarian
# Assay: NCI-60 one-dose screen, 48 h (100 = growth as untreated, 0 = no growth, -100 = all killed)
# Details: 10 µM unless noted
row,SMILES,growth
1,CCOC(=O)c1cn2ncnc(Oc3ccc(NC(=O)NC4CC4)c(Cl)c3)c2c1C,90.3%
2,COC1C(O)CC(OC2CC(OC3CC(O[C@@H]4C(=O)c5c(cc6cc(OC7CC(OC8CC(O)C(O)C(C)O8)C(O)C(C)O7)c(C)c(O)c6c5O)CC4[C@H](OC)[C@@H](O)C(C)=O)OC(C)C3O)OC(C)C2O)OC1C (stereo partly drawn),68.8%
3,COC12C=C/C(=C(/C(=O)OCc3csc(SC)n3)C(=O)CCCCCCCCC3(OC)C=C/C(=C(/C(=O)OCc4cnc(SC)s4)C(=O)CCCCCCCC1)O3)O2 (stereo not drawn),81.3%
4,COc1ccc(/C=C2\CN(C(=O)C(Cl)Cl)C/C(=C\c3ccc(OC)c(OC)c3)C2=O)cc1OC,13.7%
5,Cc1c2cnccc2c(C)c2c1c1cc(CO)ccc1n2C,-24.6% (active)
6,COc1ccc(C=Nc2c(C(=O)Nc3cccc(Cl)c3C)sc3nc(C)c(C(=O)/C=C/c4ccc(OC)cc4)cc23)cc1,10.9%
7,O=[N+]([O-])c1c(O)c(Cl)cc(Cl)c1Cl,95.6%
8,CN1CCOCCN(C)Cc2ccc3ccc(cc3c2)CN(C)CCOCCN(C)Cc2ccc3ccc(cc3c2)C1,83.5%
9,O=C1/C(=C/c2c[nH]c(=O)[nH]c2=O)SC(=S)N1Cc1ccccc1,106%
10,O=Nc1ccc(NC(=O)Nc2ccc([N+](=O)[O-])cc2)cc1,91.6%
11,N#Cc1nn(-c2cc(=O)[nH]c3ccc(Br)cc23)c(N)c1C#N,102%
12,C[C@H](c1nc2ccc(C#N)cc2[nH]1)[C@H]1CC[C@H]2[C@@H]3CCC4=CC(=O)CC[C@]4(C)[C@H]3CC[C@]12C,67.5%
13,CCOC(=O)C1=C(c2ccccc2)N=C2N(c3ccccc3)N=C(C(C)=O)N2C1c1ccc(F)cc1 (stereo not drawn),109%
